The source of these data is PubChem BioAssay AID1445 (SRMLSC, 2008).

For orientation: inhibition means the drop in the measured response relative to a control, in per cent.

Structures are written as SMILES. The whole screen tested about 220,000 compounds, of which about 910 (0.41%) were called active. What follows is part of a selection rich in actives, with near analogues and random picks from the rest. Potency and affinity values are given separately. A number with no mark means an inactive call.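 How the source made its calls: active means primary inhibition above the hit cutoff, then over 50% inhibition at one or more dose response concentrations (cut at about 23% in these data, passing the limit was not always enough); inconclusive means conflicting primary data, or primary hits not chosen for dose response; inactive means low primary inhibition, or under 50% at every dose.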

For the assay, the target named is Aminopeptidase N (Plasmodium falciparum (isolate 3D7)) (UniProt O96935). The experiment in a line: P. falciparum M1AAP inhibitors, biochemical, fluorogenic H-Leu-NHMec substrate, 1536-well (AID 1445).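 Further: plate controls were DMSO full reaction for no effect and no enzyme background for full effect.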 To be noted: recombinant M1AAP, H-Leu-NHMec fluorogenic kinetic assay; at 30 µM, active compounds read high unless noted.
Aminopeptidase N (Plasmodium falciparum (isolate 3D7)), sequence (O96935 whole entry, looked up): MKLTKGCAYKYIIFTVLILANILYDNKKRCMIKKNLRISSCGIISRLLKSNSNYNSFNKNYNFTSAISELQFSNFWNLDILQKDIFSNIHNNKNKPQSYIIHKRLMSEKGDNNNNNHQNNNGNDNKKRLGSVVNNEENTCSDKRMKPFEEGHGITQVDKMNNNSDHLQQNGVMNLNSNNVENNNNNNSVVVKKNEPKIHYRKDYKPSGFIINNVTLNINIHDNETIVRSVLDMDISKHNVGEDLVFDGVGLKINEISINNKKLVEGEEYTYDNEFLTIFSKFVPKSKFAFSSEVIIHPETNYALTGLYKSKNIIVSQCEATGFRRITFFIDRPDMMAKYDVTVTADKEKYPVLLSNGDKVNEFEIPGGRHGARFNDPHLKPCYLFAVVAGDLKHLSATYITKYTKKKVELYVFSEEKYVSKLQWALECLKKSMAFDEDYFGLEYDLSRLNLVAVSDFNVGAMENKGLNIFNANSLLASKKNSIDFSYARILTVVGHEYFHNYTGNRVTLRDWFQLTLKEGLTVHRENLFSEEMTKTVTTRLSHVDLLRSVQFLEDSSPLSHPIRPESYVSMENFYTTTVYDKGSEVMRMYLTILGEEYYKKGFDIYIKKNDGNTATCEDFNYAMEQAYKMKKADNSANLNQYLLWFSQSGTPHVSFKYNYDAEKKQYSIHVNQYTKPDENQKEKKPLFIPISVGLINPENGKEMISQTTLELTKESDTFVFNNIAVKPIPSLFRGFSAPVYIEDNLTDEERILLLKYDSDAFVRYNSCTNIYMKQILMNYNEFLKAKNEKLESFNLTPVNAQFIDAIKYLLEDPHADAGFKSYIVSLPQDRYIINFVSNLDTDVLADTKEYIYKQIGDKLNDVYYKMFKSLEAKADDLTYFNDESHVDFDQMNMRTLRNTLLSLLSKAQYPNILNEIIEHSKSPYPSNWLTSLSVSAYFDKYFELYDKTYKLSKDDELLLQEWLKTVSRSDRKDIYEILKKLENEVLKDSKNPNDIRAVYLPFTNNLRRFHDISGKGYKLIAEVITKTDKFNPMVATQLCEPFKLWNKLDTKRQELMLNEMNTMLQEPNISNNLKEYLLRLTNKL
For `CCn1c(CSc2nc3ccccc3s2)nnc1SCC(=O)c1ccc(O)cc1O`, the inhibition is 6.78%. The figure for `CC(=O)Nc1ccc(S(=O)(=O)Nc2nc3ccccc3nc2Nc2ccc(S(N)(=O)=O)cc2)cc1` is 19.6%; for `CC(C)NCc1c(O)c(Br)cc2oc3c(c12)CCCC3` it is 9.95%; for `Cc1c(N2C(=O)/C(=C/c3ccccc3)SC2=S)c(=O)n(-c2ccccc2)n1C` it is 13.6%.

For the compound `CCN(CC(=O)Nc1ccccc1OC)C(=O)COc1ccc2ccccc2c1`, the inhibition is 5.71%.

`CS(=O)(=O)N1CCCC(C(=O)c2cccc(Cl)c2)C1` (stereo not drawn): the inhibition is -1.4%. The value for `COC(=O)CSC1=C(C#N)C(c2ccc(C(C)C)cc2)CC(=O)N1` (stereo not drawn) was 23.7% (active); that for `CSc1n[nH]c(NC(C)=O)n1` was 2.22%; that for `COc1cc(NS(=O)(=O)c2ccc(NC(=S)NC(=O)C(C)(C)C)cc2)nc(OC)n1` was 4.8%. The figure for `O=C(CCn1nnc2ccccc2c1=O)N[C@@H](Cc1c[nH]c2ccccc12)C(=O)O` is 9%; for `COc1cccc(/C=N/NC(=O)CN2CC(c3ccccc3)CC2=O)c1O` (stereo not drawn) it is 5.93%; for `COc1cc(/C=N/NC(=O)c2cccc(NC(=O)c3ccccc3Cl)c2)ccc1O` it is 21.6%. The figure for `CC(=O)c1ccc(OC(C)C)c(CSc2nc(O)cc(=O)[nH]2)c1` is 36.7%. With `Cc1c(CCC(=O)O)c(=O)oc2cc3occ(C(C)(C)C)c3cc12`, the inhibition is 12.5%. The value for `CCOc1ccc(C2c3c(oc4ccccc4c3=O)C(=O)N2CCCN2CCOCC2)cc1` (stereo not drawn) was 2.52%. The figure for `Cc1cc(C)nc(NS(=O)(=O)c2cccs2)c1` is -0.13%. The value for `CC1=CC2=NC(=O)CC(C)(C(=O)N(CC(=O)NC(C)C)C3CCCC3)N2C=C1` (stereo not drawn) was 1.08%.

Consider `CC(C)=CC(=O)NCCc1ccccc1`, for which the inhibition is 0.11%. The value for `COc1ccc(CC(=O)N/N=C/c2ccc(-c3ccc(F)cc3)o2)cc1OC` was 6.71%; that for `O=C(NC1CCN(C(=O)NC2CCCCC2)CC1)c1ccco1` was 11.5%; that for `COc1cc(C=O)ccc1OCC(=O)N1CCCC1` was -0.53%.

Regarding `CSCCC1C(C#N)=C(N)Oc2n[nH]c(-c3cccs3)c21` (stereo not drawn), the inhibition is 23.8% (active).

In the case of `O=C(CCCc1nc2ccccc2s1)NNC(=O)CCN1CCN(Cc2ccccc2)CC1`, the inhibition was 2.9%. As for `Cc1ccc(S(=O)(=O)N(C)Cc2ccc(C(=O)N/N=C/c3ccc(OC(F)F)cc3)cc2)cc1`, the inhibition was -2.98%.

As to `Cc1cc2oc(=O)cc(CN3CCOCC3)c2cc1C`, the inhibition was 11.2%. The figure for `O=C1NC(=O)/C(=C/c2ccccc2OCc2ccccc2)S1` is 19.3%; for `CCOC(Cn1c(SCc2cc(C(C)=O)ccc2OC)nc2ccccc2c1=O)OCC` it is 2.96%.

For the compound `Cc1coc2cc3oc(=O)c(Cc4ccccc4)c(C)c3cc12`, the inhibition was 16.1%. Regarding `CC(=O)NS(=O)(=O)c1ccc(N=c2ssc3c2-c2cc(C)c(C)cc2NC3(C)C)cc1`, the inhibition was 13.3%. The value for `Cc1c(NC(=O)C(C)OC(=O)[C@@H](NC(=O)c2ccccc2)C(C)C)c(=O)n(-c2ccccc2)n1C` (stereo partly drawn) was 11.4%.

Consider `COc1ccc(NC(C)=O)cc1S(=O)(=O)N1CCN(C/C=C/c2ccccc2)CC1`, for which the inhibition was 2.09%. The value for `COC(=O)C1=C(C)N(C)C(=S)NC1c1ccc(OC)cc1OC` (stereo not drawn) was 3.74%. The figure for `O=C1CC(c2ccccc2F)c2c(c3ccccc3[nH]c2=O)O1` (stereo not drawn) is 0.7%; for `CC(=O)Nc1cc(C(=O)OC(C(=O)c2ccccc2)c2ccccc2)ccc1C` (stereo not drawn) it is 2.38%; for `Cc1cccc(C(=O)Oc2ccc(/C=N/NC(=O)c3ccccc3O)cc2)c1` it is 3.44%.

Regarding `O=C(Nc1ccc(Cl)cc1)c1ccc(-n2cccn2)c([N+](=O)[O-])c1`, the inhibition is 0.77%. The value for `Cc1cc(C(=O)Nc2sc3c(c2C#N)CCC3)no1` was 23.7% (active); that for `CCOc1cc(/C=N/NS(=O)(=O)c2ccccc2)ccc1OS(=O)(=O)c1ccc(C)cc1` was 14.5%.

`CC(=O)Cc1nsc(NC(=O)c2ccc(Br)o2)n1`: the inhibition was 0.84%. The value for `CCN1CCN(CCCNC(=O)c2cn(CCOC)c(=O)c3c2c2ccccc2n3C)CC1` was 17.7%; that for `N/C(=N\OC(=O)CCCOc1ccccc1)c1ccc(Br)cc1` was 5.3%; that for `COc1cc(CNC(C)(C)C)cc(Br)c1OCc1cccs1` was 6.22%. The value for `Cc1cc(C)c2c3c(sc2n1)C1(CCSCC1)C(C#N)=C(N)O3` was 9.27%; that for `CC(C)CCOCC(=O)Oc1ccccc1C(=O)O` was -2.22%; that for `Cc1ccc(N2C(=O)c3ccccc3C2=O)cc1Cl` was -2.81%.

`COc1cc(O)c(C(CCN2CCCC(C)C2)c2ccc(N(C)C)cc2)c(OC)c1` (stereo not drawn): the inhibition is 12.5%. The value for `O=P(Cc1cc(Br)cc(Br)c1OCCO)(c1ccccc1)c1ccccc1` was 5.71%. The figure for `COc1cc(NC(=O)Cc2cccs2)ccc1-n1cnnn1` is 4.02%; for `CSCC[C@@H](C(=O)NCc1cccs1)N1Cc2ccccc2C1=O` it is 6.93%; for `COc1cc(NC(=O)c2ccc([N+](=O)[O-])o2)ccc1NC(=O)c1cccs1` it is 4.73%.

As for `CCOC(=O)CC1C(=O)NCCN1C(=O)c1cc2c(=O)n3cccc(C)c3nc2s1` (stereo not drawn), the inhibition is 11.1%. Take `Cc1ccc(N(CC(=O)O)S(C)(=O)=O)cc1Cl`: the inhibition was -5.06%.

As for `COC(=O)[C@H](C)NC(=O)NC(C)CCc1ccccc1` (stereo partly drawn), the inhibition is 13.4%. The value for `COc1ccc([N+](=O)[O-])cc1N(CC(O)Cn1nnc2ccccc21)S(=O)(=O)c1ccc(C)cc1` (stereo not drawn) was 23.6% (active). The figure for `CN(C)c1oc(-c2ccccc2)nc1C#N` is 11%; for `COc1ccc(C2CC(c3ccccc3)=NN2c2ccc(S(N)(=O)=O)cc2)cc1` (stereo not drawn) it is 22.3%; for `Cc1nc(-c2cccc(S(=O)(=O)N3CC(C)OC(C)C3)c2)cs1` (stereo not drawn) it is -2.63%. The figure for `CCOC(=O)c1c(C)[nH]c(C(=O)Nc2ccc(C)c(Cl)c2)c1C` is -6.14%; for `COc1ccc(/C=N/NC(=O)c2[nH]c3ccc(Br)cc3c2-c2ccccc2)cc1` it is 2.81%; for `CCOCCCNc1nc2c(C)cccn2c(=O)c1/C=C1\SC(=S)N(C(C)CC)C1=O` (stereo not drawn) it is 3.39%. On to `O=c1cnnc(N/N=C/c2ccc3c(c2)OCO3)[nH]1`, for which the inhibition is 4.09%. The value for `CC(=O)Nc1ccc(Nc2nc3ccccc3nc2NS(=O)(=O)c2ccccc2)cc1` was 14.8%. In the case of `CCCCN1C(=O)C(O)=C(C(C)=O)C1c1ccccc1[N+](=O)[O-]` (stereo not drawn), the inhibition is -0.46%.
